Screening data deposited in PubChem by several laboratories.
Hits are enriched below; roughly 1.8% of the tested compounds scored in any of these assays.
TLR4 MyD88 comp: TLR4-MyD88 interaction inhibition in cells. 200,000 compounds, 0.18% hits. O00206+Q99836. AID 861. inhibition, % at 8.4 µM. HeLa CL3-4 TLR4/MyD88 BLA complementation, FRET ratio; in the data active = inhibition above about 25%;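 also: 0% = vehicle and 100% = reference inhibitor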
TLR9-MyD88 block: blocks human TLR9 binding to MyD88; Q9NR96+Q99836; 340,000 compounds, 0.21% hits; inhibition, % at 4.98 µM; CHO BLA complementation TLR9-MyD88, CCF4 FRET ratio; AID 504734;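 active = inhibition above the mean over all tested compounds plus 3 SD, cut at about 21% in these data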;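 also: 0% = DMSO only wells and 100% = clavulanate BLA inhibitor control wells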
Mcl1-Bid inh: Mcl-1/Bid interaction inhibition. Q07820. AID 1021. inhibition, % at 21.7 µM. 220,000 compounds, 0.97% hits. TR-FRET Mcl-1/Bid-Dy647 peptide binding, 1536-well;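 active = compounds that cut the binding signal by more than half at the single screening dose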;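 also: His-tagged Mcl-1 with europium anti-His antibody binding Bid BH3 peptide; 0% = Mcl-1 plus peptide wells and 100% = peptide-only wells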
NOD2-RIPK2 inh: NOD2-RIPK2 protein interaction inhibition | CHO BLA complementation NOD2-RIPK2, CCF4 ratio | inhibition, % at 4.98 µM | 360,000 compounds, 0.38% hits | AID 624267; in the data active = inhibition above about 21%;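 also: 0% = vehicle only and 100% = reference blocker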
Target sequence (O43353 whole entry, looked up): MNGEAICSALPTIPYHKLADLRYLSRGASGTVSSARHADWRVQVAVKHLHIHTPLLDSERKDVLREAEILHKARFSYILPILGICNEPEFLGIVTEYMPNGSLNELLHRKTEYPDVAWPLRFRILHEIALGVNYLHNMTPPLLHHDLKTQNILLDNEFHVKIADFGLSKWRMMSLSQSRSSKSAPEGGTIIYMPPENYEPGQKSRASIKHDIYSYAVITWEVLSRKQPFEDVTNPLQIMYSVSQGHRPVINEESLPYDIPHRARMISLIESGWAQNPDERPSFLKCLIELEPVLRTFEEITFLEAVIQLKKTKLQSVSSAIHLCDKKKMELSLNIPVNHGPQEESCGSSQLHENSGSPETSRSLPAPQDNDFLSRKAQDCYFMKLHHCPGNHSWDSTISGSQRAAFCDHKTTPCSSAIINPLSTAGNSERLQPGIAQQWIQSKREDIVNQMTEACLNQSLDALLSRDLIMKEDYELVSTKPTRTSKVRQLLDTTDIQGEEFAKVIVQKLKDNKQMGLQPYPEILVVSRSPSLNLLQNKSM
Mcl1-Noxa inh: disrupts binding of human Mcl-1 to Noxa peptide | Q07820 | TR-FRET Mcl-1/Noxa peptide binding, 2 h | inhibition, % at 21.7 µM | 220,000 compounds, 1.5% hits | AID 1022;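 active = compounds that cut the protein-peptide binding signal by more than 50% relative to plate controls in a single-dose test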;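 also: His-tagged Mcl-1 with rhodamine Noxa BH3 peptide and terbium anti-His antibody; 0% = Mcl-1 plus Noxa peptide wells and 100% = peptide-only wells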
Mcl-1 Bim block: human Bim-Mcl-1 interaction inhibition; Q07820; Bead-based flow cytometry, Bim peptide-Mcl-1 binding; inhibition, % at 10 µM; 190,000 compounds, 0.1% hits; in the data active = inhibition above about 40%;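 also: 0% = no compound tracer wells and 100% = peptide blocker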
TLR9-MyD88 cf: confirmation of human TLR9-MyD88 binding inhibitors; 680 compounds, 51% hits; shares compounds with TLR9-MyD88 block; AID 540250; CHO TLR9/MyD88 BLA complementation, CCF4 FRET ratio; inhibition, % at 4.98 µM;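 active = mean inhibition across three repeats above about 21% taken from the earlier screen, limit read from the data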;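 also: blue over green emission ratio reports constitutive TLR9 MyD88 association via BLA complementation; 0% = DMSO vehicle wells and 100% = clavulanate BLA inhibitor wells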
BLA counter-1: beta-lactamase reporter inhibition, counter-screen artifact; 680 compounds, 7% hits; shares compounds with TLR9-MyD88 block; inhibition, % at 4.98 µM; AID 540251; CHO-BLA cells, CCF4 FRET ratio, BLA reporter;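 active = mean inhibition above a 50% cutoff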;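 also: counterscreen of TLR9-MyD88 hits on CMV-driven BLA in CHO-K1 cells; 0% = DMSO alone and 100% = clavulanate blocking BLA; higher means less blue over green ratio so more BLA blockade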
TLR9 CHO tox: CHO cell toxicity counter-screen for TLR9-MyD88 inhibitors; shares compounds with TLR9-MyD88 block; TLR9-MyD88 CHO cells cytotoxicity, luminescence; inhibition, % at 4.98 µM; 680 compounds, 39% hits; AID 588336; in the data active = inhibition above about 11%
NOD2 RIPK2 conf: confirmation of human NOD2-RIPK2 interaction inhibitors. CHO cells, NOD2-RIPK2 BLA complementation, CCF4 FRET. 1,200 compounds, 70% hits. AID 624370. inhibition, % at 4.98 µM. shares compounds with NOD2-RIPK2 inh;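 active = mean inhibition across replicates above a set limit taken from the earlier primary screen, cut at about 21% in these data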;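 also: 0% = DMSO-only wells and the high end = clavulanate BLA-blocked wells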
BLA counter-2: hits BLA reporter in NOD2-RIPK2 inhibitor counterscreen; CHO BLA reporter, CCF4 FRET ratio; AID 624371; inhibition, % at 4.98 µM; 1,200 compounds, 57% hits; shares compounds with NOD2-RIPK2 inh;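 active = mean inhibition above the low-control mean inhibition plus three low-control SD, cut at about 11% in these data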;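 also: 0% = DMSO only wells and 100% = clavulanate high control wells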
* hit, by the source's call; . = not tested or not shown.

SMILES	TLR4 MyD88 comp	TLR9-MyD88 block	Mcl1-Bid inh	NOD2-RIPK2 inh	Mcl1-Noxa inh	Mcl-1 Bim block	TLR9-MyD88 cf	BLA counter-1	TLR9 CHO tox	NOD2 RIPK2 conf	BLA counter-2
CCN(CC)S(=O)(=O)c1cc(C(=O)Nc2cc(Cl)ccc2N2CCN(C)CC2)ccc1Cl	7	0	-4	5	46	-6	.	.	.	.	.
Cc1ccc(C(=O)O)cc1N1C(=O)c2cccc3c([N+](=O)[O-])ccc(c23)C1=O	.	29*	.	56*	.	.	26*	22	-3	45*	39*
O=C(/C=N/O)Nc1ccc2sc3ccccc3c2c1	.	34*	-11	21*	11	.	8	6	3	20	15*
CCOC(=O)C1CCCN(Cc2ccccc2C)C1 (stereo not drawn)	0	-7	15	-4	8	0	.	.	.	.	.
O=C(c1nc2n(n1)C(c1ccc(Cl)cc1)C=C(c1ccccc1)N2)N1CCOCC1 (stereo not drawn)	22	42*	-9	48*	-1	-4	12	12	1	27*	21*
CCOC(=O)c1nc(S(C)(=O)=O)ncc1Cl	14	34*	-32	22*	19	0	37*	27	43*	56*	25*
COc1ccccc1CNC(=O)COC(=O)c1cnccn1	-18	4	-13	-4	-13	-1	.	.	.	.	.
Cc1ccc(OCC(=O)OCC(=O)c2cccc([N+](=O)[O-])c2)cc1C	.	6	.	-6	.	.	.	.	.	.	.
O=C(NC1CC1)c1cccc2c1C(=O)c1ccc(N3CCC(Cc4ccccc4)CC3)cc1S2(=O)=O	.	32*	.	34*	.	.	21	25	2	45*	50*
CC(=NNC(=S)N1CCN(c2ccccn2)CC1)c1nccs1	.	37*	.	24*	.	.	28*	18	97*	42*	18*
CCOC(=O)c1c(C)nc2sc(C(=O)Nc3ccc(C(C)=O)cc3)c(N)c2c1-c1ccc(OC)cc1	23	22*	-23	25*	17	-4	18	24	16*	49*	54*
Cn1c(=O)c([N+](=O)[O-])c(Cl)c2ccccc21	9	47*	-11	86*	8	2	62*	7	97*	93*	27*
Cc1nc2ccc(NC(=O)c3ccc(Cl)c([N+](=O)[O-])c3)cc2s1	2	-6	18	-8	15	-4	.	.	.	.	.
Cc1cc(S(=O)(=O)c2ccc([N+](=O)[O-])cn2)ccc1Br	.	-4	.	-3	.	.	.	.	.	.	.
Clc1ccccc1/C=N/NC1=Nc2cccc3cccc1c23	14	31*	-6	36*	-8	-2	13	12	11*	30*	29*
CCOc1ccc(NC(=O)CN(C)S(=O)(=O)c2cccc3cccnc23)cc1	.	-11	.	-20	.	.	.	.	.	.	.
Cc1ccc(NC(=O)CSc2nnc3c(n2)[nH]c2ccccc23)cc1	.	-7	.	3	.	.	.	.	.	.	.
CS(=O)(=O)c1ccc(S(=O)(=O)N2CCN(C(=O)C(O)c3ccccc3)CC2)cc1 (stereo not drawn)	.	.	.	1	.	.	.	.	.	.	.
CCCCn1nc(C(=O)Nc2nc3c(s2)CCCC3)c2ccccc2c1=O	-17	10	-24	-2	3	-25	.	.	.	.	.
O=C(c1ccccc1)c1cc(Cl)ccc1N1C(=O)C=CC1=O	8	33*	51*	59*	32	4	38*	8	96*	89*	23*
O=C(Nc1cccc2c1C(=O)NC2=O)c1ccc(S(=O)(=O)N2CCCC2)cc1	22	38*	.	22*	.	-4	9	13	4	34*	43*
Cc1ccc(C2=Nc3ccccc3N=C(c3ccco3)C2)c(O)c1	-12	2	-22	2	17	0	.	.	.	.	.
O=c1oc2ccccc2c(O)c1CN1CCCCC1	9	3	-8	7	-2	-3	.	.	.	.	.
CCN(c1ccccc1)S(=O)(=O)c1ccc(NC(=O)c2nc(S(C)(=O)=O)ncc2Cl)cc1	.	61*	.	97*	.	.	59*	39	100*	98*	49*
COCc1cc(C)c2c(N)c(C#N)sc2n1	-3	1	-37	-7	24	-2	.	.	.	.	.
SMILES	TLR4 MyD88 comp	TLR9-MyD88 block	Mcl1-Bid inh	NOD2-RIPK2 inh	Mcl1-Noxa inh	Mcl-1 Bim block	TLR9-MyD88 cf	BLA counter-1	TLR9 CHO tox	NOD2 RIPK2 conf	BLA counter-2
Cc1ccc2nc(N(CCCN(C)C)C(=O)c3ccc(S(=O)(=O)N4CCc5ccccc5C4)cc3)sc2c1	.	0	.	8	.	.	.	.	.	.	.
N#CC(C#N)=C1C=CC=CN1/C(=C\c1ccco1)C(=O)c1ccc(Br)cc1	7	42*	18	91*	34	0	46*	5	98*	93*	18*
O=Nc1c(O)n(Cc2c(Cl)cccc2Cl)c2ccccc12	-3	35*	-10	29*	21	-3	14	24	6	36*	42*
COc1ccc(NC(=O)C2C3C=CC4(O3)C2C(=O)N(CCN2CCCCC2)C4C(=O)NC2CCCC(C)C2C)cc1 (stereo not drawn)	.	-5	.	-11	.	.	.	.	.	.	.
CC(=O)Oc1cccc(N2C(=O)c3cccc4c([N+](=O)[O-])ccc(c34)C2=O)c1	.	42*	.	45*	.	.	47*	42	94*	63*	67*
O=[N+]([O-])c1c(Nc2cccc(O)c2)cc(Cl)c2nonc12	.	46*	.	98*	.	.	61*	3	98*	108*	29*
Cc1coc2c1c(C)cc1oc(=O)c(CC(=O)NCCCCCC(=O)O)c(C)c12	.	2	.	-21	.	.	.	.	.	.	.
Cc1cc(C)c(S(=O)(=O)N(C)CC(=O)N2CCCC2)c(C)c1	.	3	.	-10	.	.	.	.	.	.	.
CN(CCCOc1ccccc1Br)Cc1ccccc1	6	-11	-35	1	-4	30	.	.	.	.	.
Cc1ccc(C)c(S(=O)(=O)N2CCN(CC(=O)N3CCc4ccccc4C3)CC2)c1	-6	36*	62*	-10	7	0	-2	3	0	.	.
O=C(Nc1ccc(OC(F)(F)F)cc1)c1[nH]ncc1[N+](=O)[O-]	1	25*	-40	25*	-39	0	2	8	9	20	6
CCOC(=O)C1=CSC2=NS(=O)(=O)CCN12	-9	0	8	-5	6	-2	.	.	.	.	.
